Screening data (PubChem BioAssay)
An excerpt weighted towards active compounds, which were near 3% of everything screened.
TSHR ag – TSH receptor (human) agonism; P16473; HEK293-CNG-TSHR cells (CNG channel as cAMP sensor), membrane potential dye, cAMP; Potency, µM (titrated, usually from 57.1 µM), inactives show top-dose activation, actives largely listed as activators; hit rate 0.48% among 73,000; AID 926; active = well fitted activation curve with a large enough effect in the main read-out, with a control signal flat, not every such curve was filed as active; inconclusive = small, poorly fitted or top-dose-only effect, or a change in a side signal; inactive = no such curve, though single readings can be large or run the other way; % of control where 0% means no effect;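 also: the control signal comes from parental cells without the receptor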
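HEK 293 cells stably expressing TSHR and a cAMP-gated CNG channel; parental CNG-only cells as counterscreen. Cells preloaded 60 min with membrane potential dye plus 100 uM RO 20-1724, then compound 30 min; fluorescence read at 590 nm.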
15-hLO-2 inh – blocks human 15-lipoxygenase 2 activity; O15296; purified 15hLO-2, xylenol orange hydroperoxide absorbance; Potency, µM (titrated, usually from 57.1 µM), without a hit: top-dose activity change, negative = inhibition, hits mostly inhibitors; hit rate 0.56% among 110,000; also: % is scaled to controls: 0 for no effect and ±100 for the full control effect; nearly all actives have a fitted effect of over 60% in size
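Purified human 15hLO-2 (50 nM final) preincubated with compounds 15 min at room temperature in 25 mM Hepes pH 7.5, 0.01% Triton X-100, then 45 uM arachidonic acid added for 90 min; hydroperoxide detected via ferrous/xylenol orange, 573/405 nm absorbance ratio.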
HEK293 cAMP cs – parental HEK293 cAMP activation (counter-screen). Potency, µM (doses to about 57.1 µM), for inactives: at the highest dose activation, hits mostly activators. parental HEK293 CNG cAMP sensor, membrane potential fluorescence. AID 938. hit rate 2.5% among 73,000; also: % of control where 0% means no effect; nearly all actives have a fitted effect of over 55% in size
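Parental HEK 293 cells stably expressing a modified CNG channel (no TSHR) report cAMP rise as membrane depolarization. Membrane potential dye with 100 uM RO 20-1724 was loaded for 60 min at room temperature, then compound added for 30 min; fluorescence read at 590 nm.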
ALOX15 inhib – inhibitors of human 15-lipoxygenase (ALOX15) | P16050 | purified 15hLO-1, xylenol orange hydroperoxide absorbance | Potency, µM (doses to about 57.1 µM), inactives show top-dose activity change, negative = inhibition, usual class: inhibitors | hit rate 1.4% among 74,000 | AID 887; also: % is scaled to controls: 0 for no effect and ±100 for the full control effect; nearly all actives have a fitted effect of over 55% in size
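Compounds were preincubated 15 min at room temperature with 40 nM purified human enzyme (25 mM Hepes pH 7.5, 0.01% Triton X-100); 50 uM arachidonic acid reacted 6 min. Fe-xylenol orange detection, 30 min, absorbance ratio 573/405 nm.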
Casp7 inh – caspase-7 (human) inhibition, allosteric or competitive | P55210 | recombinant caspase-7, Ac-DEVD-AFC fluorescence rate | Potency, µM (series often up to 57.5 µM), for inactives: at the highest dose activity change, negative = inhibition, hits mostly inhibitors | hit rate 0.02% among 75,000 | AID 889; active = well fitted inhibition curve with a large enough effect in the main read-out, with a control signal flat, not every such curve was filed as active; inconclusive = small, poorly fitted or top-dose-only effect, or a change in a side signal; also: % of control where 0% means no effect
Caspase-1 inhib – blocks human caspase-1 allosterically or competitively | Caspase-1 enzyme, Ac-WEHD-AFC fluorogenic rate | Potency, µM (doses to about 57.5 µM), inactives show at the top dose activity change, negative = inhibition, hits mostly inhibitors | hit rate 0.03% among 75,000;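 also: plate controls were vehicle for no effect and no substrate for full effect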
* marks the source's active call; other numbers are inactive results; ? = inconclusive; . = no result shown; [ ] = dose if it differs, or a comment. Unless noted, calls follow the shape of the dose curve; as a rule, active = well fitted curve in the direction sought with a large enough effect; inconclusive = small, poorly fitted or top-dose-only effect, or another doubt; inactive = no such curve, though single readings can be large; an effect the other way counts as inactive or inconclusive. Potency is read from the fitted curve at half-maximal effect.

SMILES	TSHR ag	15-hLO-2 inh	HEK293 cAMP cs	ALOX15 inhib	Casp7 inh	Caspase-1 inhib
Cc1cc(C)c(/C=C2/C(=O)Nc3ccccc32)[nH]1	?	?	1.6µM*	?	1%	-4%
Cc1ccc(S(=O)(=O)/C=C\C#N)cc1	11%	0%	-14%	-3%[25.6 µM]	3%	-1%
Oc1ccc2c(c1)OC(c1ccc(O)c(O)c1)C(O)C2 (stereo not drawn)	.	?	.	13µM*	-4%	2%
CCCCNc1nc(C)nc2c1nc(-c1ccccc1)n2CCN1CCCC1	?	58%	?	3%	1%	1%
CCCC(c1nnnn1Cc1ccccc1)N1CCN(c2ccccc2OC)CC1 (stereo not drawn)	?	-10%	10µM*	-16%	-1%	-4%
Cc1noc(C)c1-c1nc(NCc2ccccc2)c2ccccc2n1	?	5%	25µM*	?	-8%	-4%
CC1Cc2nc(SCC(=O)N3CCN(c4ccccc4)CC3)n(CCc3ccccc3)c(=O)c2S1 (stereo not drawn)	.	-1%	.	.	.	.
COc1ccccc1OCC(=O)Nc1ccc(O)cc1C(=O)O	18%	2%	11%	6%	0%	1%
O=C(O)CCc1ccc(-c2ccc(Br)cc2)o1	?	-13%	4µM*	-22%	0%	-6%
COc1cccc(-n2nnc3c(=O)n(Cc4ccc(Cl)cc4)cnc32)c1	?	-12%	?	-7%	0%	-1%
COc1ccc2nc(-c3ccco3)c(-c3ccco3)nc2c1	.	-1%	.	.	.	.
CCC(c1nnnn1Cc1ccc2c(c1)OCO2)N1CCN(c2ccccc2)CC1 (stereo not drawn)	?	10%	16µM*	3%	1%	-3%
COc1ncc2nc(CCc3ccccc3)c(=O)n(Cc3cccs3)c2n1	?	-3%	10µM*	-5%	-3%	-8%
Cc1ccc(NC(=O)CSC2=C(C#N)C(c3ccc4c(c3)OCO4)C3=C(CCCC3=O)N2)c(C)c1 (stereo not drawn)	2%	-20%	7%	3.2µM*	-7%	-8%
Cc1ccccc1-c1nnc(-c2ccc(Br)cc2)o1	?	-1%	3.2µM*	-3%	1%	-2%
O=C(CSc1nnc(-c2ccco2)n1Cc1ccccc1)c1ccccc1	3%[11.4 µM]	-6%	19%	-18%	-16%	3%
NCCCC(O)(P(=O)(O)O)P(=O)(O)O	.	-1%[0.0915 µM]	.	-4%	1%	0%
CC(C)OC(=O)CN1C(=O)S/C(=C/c2ccc(N3CCCCC3)o2)C1=O	.	13µM*	.	.	.	.
Cn1cc(S(=O)(=O)Nc2ccc(F)cc2F)c(=O)n(C)c1=O	2.5µM*	0%	19%	-22%	2%	2%
CC(=O)N1CCN(c2ccc(NC(=O)c3ccc4c(c3)OCCO4)cc2)CC1	-4%	-1%	5%	-2%	-3%	1%
O=C(COc1ccc(Cl)cc1)Nc1ccccc1N1CCOCC1	?	-3%	16µM*	-7%	1%	0%
O=C(c1ccc(C23CC4CC(CC(C4)C2)C3)o1)N1CCOCC1	13µM*	-3%	19%	11%	1%	0%
CC1CCc2cc(F)ccc2N1C(=O)c1ccc2c(c1)OCO2 (stereo not drawn)	25µM*	-1%	25%	0%	0%	-2%
Nc1c(NCCCN2CCOCC2)c2ccccc2oc1=O	.	0%	-3%	?	-1%	-5%
Oc1cc2c(cc1O)[C@H](c1ccccc1)CNCC2	4%	?	9%	7%[25.6 µM]	1%	2%
SMILES	TSHR ag	15-hLO-2 inh	HEK293 cAMP cs	ALOX15 inhib	Casp7 inh	Caspase-1 inhib
CC1(C)CC[C@]2(C(=O)O)CC[C@]3(C)C(=CC[C@@H]4[C@@]5(C)CC[C@H](O)C(C)(C)[C@@H]5CC[C@@]43C)[C@@H]2C1	-3%	.	-1%	.	.	.
COc1ccc(-c2cc(C(=O)N3CCCc4ccccc43)no2)cc1	?	1%	20µM*	-11%	-1%	-2%
NC1=N[C@H](c2ccc(Cl)cc2)N(c2ccc(S(N)(=O)=O)cc2)C(N)=N1	-3%[11.4 µM]	0%[11.4 µM]	7%[11.4 µM]	8%[11.4 µM]	-2%[11.5 µM]	0%[11.5 µM]
COc1ccc(-c2nc3cnc(N4CCN(C)CC4)nc3n(-c3ccc(OC)cc3)c2=O)cc1	3%	2%	-28%	?	?	.
OC[C@@H]1O[C@@H](n2cnc3c(SCc4ccccc4)ncnc32)[C@@H](O)[C@H]1O	0%[11.4 µM]	-9%[11.4 µM]	-10%[11.4 µM]	8%[11.4 µM]	0%[11.5 µM]	0%[11.5 µM]
Nc1[nH]c(=S)[nH]c(=O)c1N=Nc1c(Br)cc(S(N)(=O)=O)cc1Br	0%[11.4 µM]	-7%[11.4 µM]	-5%[11.4 µM]	2%[11.4 µM]	-2%[11.5 µM]	1%[11.5 µM]
Cc1ccc(CNc2ccc(N3CCOCC3)cc2)s1	-17%	16µM*	-8%	16µM*	-2%	-2%
Cc1nn(-c2ccc(S(=O)(=O)O)cc2)c(O)c1N=Nc1ccc(-c2ccc(N=Nc3ccc4c(S(=O)(=O)O)cc(S(=O)(=O)O)c(N)c4c3O)c(O)c2)cc1O.[Cu].[Cu]	-3%[11.4 µM]	37%[11.4 µM]	5%[11.4 µM]	4µM*	2%[11.5 µM]	-2%[11.5 µM]
Cc1ccc(Nc2ncc3c(n2)CC(c2ccco2)CC3=O)c(C)c1 (stereo not drawn)	12%	-4%	18%	20µM*	-15%	-3%
CCOC(=O)c1ccc2ncc(C(=O)OCC)c(NCc3ccco3)c2c1	?	28%	25µM*	-7%	-2%	-2%
O=c1c(-c2ccc(F)cc2)nc2cnc(N3CCOCC3)nc2n1CCc1ccccc1	11%	-4%	13%[2.29 µM]	-5%	?	.
CCn1c(SCC(=O)c2ccc(Cl)cc2)nnc1-c1cccs1	.	1%	.	.	.	.
CC(C)(C)CC(C)(C)c1cc(O)c(O)c(CN2CCCCC2)c1	5%[11.4 µM]	?	2%[11.4 µM]	0.4µM*	-1%[11.5 µM]	1%[11.5 µM]
COc1cccc(/C=N/n2c(N)c(S(=O)(=O)c3cccs3)c3nc4ccccc4nc32)c1OC	.	-10%	.	.	.	.
C[C@H](NCCN(C)C)[C@@H]1CCC2C3CCc4cc(O)ccc4[C@H]3CCC21C (stereo partly drawn)	8%[11.4 µM]	5%[11.4 µM]	-4%[11.4 µM]	17%[11.4 µM]	-1%[11.5 µM]	-2%[11.5 µM]
Cc1ccc(OCc2nn3c(-c4ccco4)nnc3s2)cc1	?	-6%	?	-2%	0%	-1%
Cc1ccccc1-c1cncnc1NCc1cccs1	?	30%	16µM*	-5%	0%	4%
COc1cccc(-c2nccc(NCc3cnc(C)cn3)n2)c1	7%	-6%	9%	-23%	0%	-5%
O=C(CSc1nc2ccccc2nc1SCC(=O)N1CCCCC1)N1CCCCC1	25µM*	-17%	17%	-8%	0%	-1%
